The values below come from ChEMBL document CHEMBL2218924, “A broad activity screen in support of a chemogenomic map for kinase signalling research and drug discovery” (Biochem J, 2013).

The target of assay [1] is Tyrosine-protein kinase SYK (Homo sapiens) (UniProt P43405). The conditions noted are these: at 10 µM.
In assay [2] the target is T1, Mitogen-activated protein kinase kinase kinase 7 (Homo sapiens) (UniProt O43318).
T1 sequence (whole entry): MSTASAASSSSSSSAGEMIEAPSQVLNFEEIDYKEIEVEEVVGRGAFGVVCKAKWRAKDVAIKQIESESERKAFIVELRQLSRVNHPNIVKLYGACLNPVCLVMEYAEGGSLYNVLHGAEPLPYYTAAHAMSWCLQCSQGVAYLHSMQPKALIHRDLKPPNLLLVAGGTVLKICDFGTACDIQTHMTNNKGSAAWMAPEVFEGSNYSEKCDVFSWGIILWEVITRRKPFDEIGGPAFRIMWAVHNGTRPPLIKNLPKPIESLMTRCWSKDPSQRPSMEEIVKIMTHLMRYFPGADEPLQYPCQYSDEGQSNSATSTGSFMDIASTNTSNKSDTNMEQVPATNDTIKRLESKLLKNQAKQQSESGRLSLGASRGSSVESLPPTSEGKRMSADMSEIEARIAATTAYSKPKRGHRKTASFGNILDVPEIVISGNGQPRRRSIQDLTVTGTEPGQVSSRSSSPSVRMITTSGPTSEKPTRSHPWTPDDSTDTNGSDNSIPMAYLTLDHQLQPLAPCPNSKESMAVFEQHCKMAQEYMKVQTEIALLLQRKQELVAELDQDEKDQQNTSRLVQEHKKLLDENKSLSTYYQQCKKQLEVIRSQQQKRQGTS
The conditions noted are these: at 10 µM.

For assay [3], the target named is T2, Serine/threonine-protein kinase TAO1 (Homo sapiens) (UniProt Q7L7X3).
T2 sequence (whole entry): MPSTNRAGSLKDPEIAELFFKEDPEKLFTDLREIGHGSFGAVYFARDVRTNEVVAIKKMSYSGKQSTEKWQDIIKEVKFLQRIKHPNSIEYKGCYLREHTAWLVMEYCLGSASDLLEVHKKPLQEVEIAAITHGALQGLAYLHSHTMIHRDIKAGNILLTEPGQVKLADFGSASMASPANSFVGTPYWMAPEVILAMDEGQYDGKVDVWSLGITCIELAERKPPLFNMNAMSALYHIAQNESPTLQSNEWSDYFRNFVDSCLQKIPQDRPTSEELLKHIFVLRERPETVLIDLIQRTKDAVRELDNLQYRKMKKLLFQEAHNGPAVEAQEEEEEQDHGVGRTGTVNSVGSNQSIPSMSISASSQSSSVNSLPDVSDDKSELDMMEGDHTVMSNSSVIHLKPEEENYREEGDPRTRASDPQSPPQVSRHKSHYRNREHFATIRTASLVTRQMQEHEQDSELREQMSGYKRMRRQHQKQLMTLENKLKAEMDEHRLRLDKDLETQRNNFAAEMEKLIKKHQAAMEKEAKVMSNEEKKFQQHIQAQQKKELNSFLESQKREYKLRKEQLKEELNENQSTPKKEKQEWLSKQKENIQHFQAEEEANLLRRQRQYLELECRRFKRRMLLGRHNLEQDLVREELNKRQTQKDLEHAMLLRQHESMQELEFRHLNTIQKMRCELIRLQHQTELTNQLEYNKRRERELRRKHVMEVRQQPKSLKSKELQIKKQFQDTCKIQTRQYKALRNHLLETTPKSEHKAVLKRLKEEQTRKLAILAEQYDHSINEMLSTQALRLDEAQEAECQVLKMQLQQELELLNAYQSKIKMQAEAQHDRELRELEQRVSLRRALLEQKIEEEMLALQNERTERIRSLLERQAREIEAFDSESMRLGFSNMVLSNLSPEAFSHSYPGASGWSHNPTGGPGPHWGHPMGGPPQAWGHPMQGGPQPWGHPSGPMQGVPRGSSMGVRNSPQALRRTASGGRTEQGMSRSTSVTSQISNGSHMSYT
Conditions: at 10 µM.

The target of assay [4] is T3, Serine/threonine-protein kinase TAO3 (Homo sapiens) (UniProt Q9H2K8).
T3 sequence (whole entry): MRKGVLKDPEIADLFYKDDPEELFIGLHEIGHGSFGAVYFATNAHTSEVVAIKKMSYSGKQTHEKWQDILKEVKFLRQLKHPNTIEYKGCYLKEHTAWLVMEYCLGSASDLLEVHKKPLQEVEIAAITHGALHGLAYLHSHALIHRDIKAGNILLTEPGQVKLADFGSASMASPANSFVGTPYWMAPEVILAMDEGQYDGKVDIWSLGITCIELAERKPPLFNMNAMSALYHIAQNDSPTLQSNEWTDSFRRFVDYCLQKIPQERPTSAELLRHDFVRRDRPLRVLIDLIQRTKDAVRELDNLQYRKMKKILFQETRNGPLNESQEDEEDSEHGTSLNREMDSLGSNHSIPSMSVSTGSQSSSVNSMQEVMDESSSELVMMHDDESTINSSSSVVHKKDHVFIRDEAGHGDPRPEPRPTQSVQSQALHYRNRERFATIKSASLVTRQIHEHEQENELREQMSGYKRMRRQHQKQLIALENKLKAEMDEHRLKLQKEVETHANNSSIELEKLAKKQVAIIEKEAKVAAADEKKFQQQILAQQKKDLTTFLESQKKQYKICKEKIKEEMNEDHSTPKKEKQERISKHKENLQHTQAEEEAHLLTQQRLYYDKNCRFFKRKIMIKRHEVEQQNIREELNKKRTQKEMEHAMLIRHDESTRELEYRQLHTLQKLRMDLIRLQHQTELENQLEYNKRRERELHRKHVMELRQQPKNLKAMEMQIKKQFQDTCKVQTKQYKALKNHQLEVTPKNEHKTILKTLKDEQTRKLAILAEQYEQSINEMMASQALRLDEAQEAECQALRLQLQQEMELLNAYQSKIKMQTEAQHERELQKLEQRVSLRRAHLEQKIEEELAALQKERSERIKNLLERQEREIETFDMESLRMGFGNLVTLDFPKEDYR
The conditions noted are these: at 1 µM.

The target of assay [5] is T3, Serine/threonine-protein kinase TAO3 (Homo sapiens). Conditions: at 10 µM.
For assay [6], the target named is T4, Serine/threonine-protein kinase TBK1 (Homo sapiens) (UniProt Q9UHD2).
T4 sequence (whole entry): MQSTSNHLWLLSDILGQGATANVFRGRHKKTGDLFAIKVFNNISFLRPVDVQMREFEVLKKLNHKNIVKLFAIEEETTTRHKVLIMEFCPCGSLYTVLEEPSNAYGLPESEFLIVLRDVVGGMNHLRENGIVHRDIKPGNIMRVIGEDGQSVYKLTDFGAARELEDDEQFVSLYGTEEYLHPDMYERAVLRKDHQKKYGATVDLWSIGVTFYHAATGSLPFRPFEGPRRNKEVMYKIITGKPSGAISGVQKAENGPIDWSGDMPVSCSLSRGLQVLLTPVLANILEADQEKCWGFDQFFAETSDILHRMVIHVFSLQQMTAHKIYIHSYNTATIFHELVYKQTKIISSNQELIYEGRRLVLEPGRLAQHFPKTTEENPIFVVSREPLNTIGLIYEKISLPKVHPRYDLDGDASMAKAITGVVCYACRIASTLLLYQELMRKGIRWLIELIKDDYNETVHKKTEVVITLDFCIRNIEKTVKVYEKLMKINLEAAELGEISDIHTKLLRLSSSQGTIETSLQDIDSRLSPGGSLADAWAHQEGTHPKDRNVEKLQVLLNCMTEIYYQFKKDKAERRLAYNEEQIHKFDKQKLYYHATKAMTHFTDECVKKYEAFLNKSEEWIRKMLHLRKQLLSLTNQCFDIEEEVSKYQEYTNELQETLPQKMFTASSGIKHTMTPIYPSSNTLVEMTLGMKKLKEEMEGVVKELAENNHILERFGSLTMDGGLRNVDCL
The conditions noted are these: at 1 µM.

The target in assay [7] is T4, Serine/threonine-protein kinase TBK1 (Homo sapiens). The conditions noted are these: at 10 µM.
For assay [8], the target named is T5, Inhibitor of nuclear factor kappa-B kinase subunit alpha (Homo sapiens) (UniProt O15111).
T5 sequence (whole entry): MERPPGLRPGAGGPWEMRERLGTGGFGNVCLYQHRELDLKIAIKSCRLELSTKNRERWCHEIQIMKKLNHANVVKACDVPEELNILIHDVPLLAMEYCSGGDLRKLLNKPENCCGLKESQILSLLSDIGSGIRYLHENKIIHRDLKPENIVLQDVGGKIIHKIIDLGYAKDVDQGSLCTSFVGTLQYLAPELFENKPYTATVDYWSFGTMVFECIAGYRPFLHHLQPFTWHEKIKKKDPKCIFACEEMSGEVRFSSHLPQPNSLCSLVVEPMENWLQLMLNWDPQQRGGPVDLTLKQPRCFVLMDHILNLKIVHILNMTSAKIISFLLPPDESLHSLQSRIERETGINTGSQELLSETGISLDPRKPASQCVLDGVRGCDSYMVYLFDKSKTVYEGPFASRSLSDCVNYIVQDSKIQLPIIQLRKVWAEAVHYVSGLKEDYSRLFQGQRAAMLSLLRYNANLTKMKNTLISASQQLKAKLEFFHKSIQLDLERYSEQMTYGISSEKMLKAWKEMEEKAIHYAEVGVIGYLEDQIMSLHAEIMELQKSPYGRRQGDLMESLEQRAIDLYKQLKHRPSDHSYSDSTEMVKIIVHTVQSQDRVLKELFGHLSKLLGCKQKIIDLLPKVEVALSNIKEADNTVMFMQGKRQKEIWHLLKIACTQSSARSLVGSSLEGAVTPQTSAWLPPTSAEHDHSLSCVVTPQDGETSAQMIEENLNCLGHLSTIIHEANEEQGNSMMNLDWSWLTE
Conditions: at 1 µM.

The target in assay [9] is T5, Inhibitor of nuclear factor kappa-B kinase subunit alpha (Homo sapiens). Conditions: at 10 µM.
Assay [10] addresses T1, Mitogen-activated protein kinase kinase kinase 7 (Homo sapiens). The conditions noted are these: at 1 µM.
The target of assay [11] is Insulin receptor (Homo sapiens) (UniProt P06213). The conditions noted are these: at 1 µM.
Insulin receptor (Homo sapiens), sequence (P06213 28-758 limits assumed): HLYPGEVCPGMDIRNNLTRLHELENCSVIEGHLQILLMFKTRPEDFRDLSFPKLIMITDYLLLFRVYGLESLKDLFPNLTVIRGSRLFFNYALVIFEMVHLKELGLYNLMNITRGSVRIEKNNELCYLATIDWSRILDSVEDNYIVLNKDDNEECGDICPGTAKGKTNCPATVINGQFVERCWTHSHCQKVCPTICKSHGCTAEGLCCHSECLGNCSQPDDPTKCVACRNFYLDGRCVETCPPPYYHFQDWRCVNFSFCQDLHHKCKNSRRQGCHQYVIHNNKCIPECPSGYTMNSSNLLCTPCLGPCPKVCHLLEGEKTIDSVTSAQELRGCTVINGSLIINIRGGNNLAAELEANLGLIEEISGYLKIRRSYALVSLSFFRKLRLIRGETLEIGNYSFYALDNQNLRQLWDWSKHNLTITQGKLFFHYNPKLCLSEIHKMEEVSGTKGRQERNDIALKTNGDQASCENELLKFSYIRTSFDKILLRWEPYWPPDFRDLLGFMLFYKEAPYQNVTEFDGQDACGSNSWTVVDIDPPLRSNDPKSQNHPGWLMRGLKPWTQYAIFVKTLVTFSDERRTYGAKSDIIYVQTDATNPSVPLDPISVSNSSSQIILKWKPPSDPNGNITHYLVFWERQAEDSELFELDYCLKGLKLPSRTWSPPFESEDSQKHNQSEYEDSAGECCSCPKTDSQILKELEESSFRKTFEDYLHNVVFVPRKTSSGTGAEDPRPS
Insulin receptor (Homo sapiens), sequence (P06213 763-1382 limits assumed): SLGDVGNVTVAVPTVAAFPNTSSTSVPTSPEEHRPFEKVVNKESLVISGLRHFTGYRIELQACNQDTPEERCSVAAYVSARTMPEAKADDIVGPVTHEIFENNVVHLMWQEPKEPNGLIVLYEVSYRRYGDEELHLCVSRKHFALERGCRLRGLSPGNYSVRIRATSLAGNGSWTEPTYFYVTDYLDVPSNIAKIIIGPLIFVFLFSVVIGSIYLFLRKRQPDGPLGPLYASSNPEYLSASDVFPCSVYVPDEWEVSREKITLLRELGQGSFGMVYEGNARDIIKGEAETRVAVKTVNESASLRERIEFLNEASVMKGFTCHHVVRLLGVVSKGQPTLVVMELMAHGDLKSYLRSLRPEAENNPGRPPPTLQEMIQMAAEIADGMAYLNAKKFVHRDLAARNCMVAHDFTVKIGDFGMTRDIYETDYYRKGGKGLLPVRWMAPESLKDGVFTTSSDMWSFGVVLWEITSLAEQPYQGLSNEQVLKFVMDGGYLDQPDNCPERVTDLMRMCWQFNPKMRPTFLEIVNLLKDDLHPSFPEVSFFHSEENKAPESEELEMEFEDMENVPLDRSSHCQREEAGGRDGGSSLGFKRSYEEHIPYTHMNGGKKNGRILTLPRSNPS

`O=C1NC(=O)C(c2cn(CCCn3ccnc3)c3ccccc23)=C1Nc1ccccc1`: the residual activity in [1] amounted to 67%; in assay [2], 66%; in assay [3], 37%; in [4], 63%; in assay [5], 19%; in assay [6], 22%. Moreover, the residual activity came out at 9% in assay [7], 112% in [8] and 103% in assay [9].

With `CCOC(=O)c1c(C)[nH]c(/C=C2\C(=O)Nc3ccccc32)c1C`, the residual activity in assay [10] is 89%; in assay [2], 98%; in assay [6], 92%; in assay [7] it was 85%; in assay [8], 96%; in assay [9] it was 88%. Besides, the residual activity in [11] was 93%.
